Source: PubChem BioAssay
Some of the results follow. Unmarked numbers belong to inactive results. Activity calls are given as the source filed them. Rule as the data show it, unless noted: active = activation above about 33%; inactive = the rest.

What follows are compounds tested against Sphingosine 1-phosphate receptor 4 (Homo sapiens) (UniProt O95977) (assay: blockers of human S1P4 signalling – cell-based, confirmation (AID 1524; in the data active = inhibition above about 30%)). Conditions: S1P4-expressing cell line, antagonist mode, reporter read-out; at 4.98 µM; stronger effect = higher value.
Chain of Sphingosine 1-phosphate receptor 4 (Homo sapiens) (O95977 whole entry, looked up): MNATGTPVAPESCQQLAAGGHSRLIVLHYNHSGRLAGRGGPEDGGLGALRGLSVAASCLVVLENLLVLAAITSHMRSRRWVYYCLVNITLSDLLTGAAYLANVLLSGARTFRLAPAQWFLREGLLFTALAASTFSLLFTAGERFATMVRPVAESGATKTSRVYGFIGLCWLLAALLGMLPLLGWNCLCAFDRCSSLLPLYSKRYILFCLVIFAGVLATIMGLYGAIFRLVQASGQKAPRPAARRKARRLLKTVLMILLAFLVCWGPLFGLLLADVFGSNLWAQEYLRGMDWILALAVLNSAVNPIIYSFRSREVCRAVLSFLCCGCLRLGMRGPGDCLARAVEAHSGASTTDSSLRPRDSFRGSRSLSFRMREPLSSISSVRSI
In the case of `O=C1C=C(c2ccc(Cl)cc2)C(=O)N1Nc1ccccc1`, the inhibition is reported as 119% (active). With `C=CS(=O)c1sc(Cl)c(N2CCOCC2)c1[N+](=O)[O-]` (configuration not stated) the inhibition was 102% (active). For `CC1CC2=C(CC1/C=N/NC(N)=S)C(C)(C)CCC2` (configuration not stated), the inhibition was 67.8% (active). `Cc1cccc(NC(=O)c2ccc([N+](=O)[O-])o2)c1` was tested, and the inhibition was 79% (active). With `O=C(/C=C/c1ccc(Cl)c([N+](=O)[O-])c1)c1ccc(O)cc1` the inhibition was 102% (active). With `CC1CC(C)CN(S(=O)(=O)c2cccc(C(=O)N3C(=O)c4cccc(N)c4C3=O)c2)C1` (configuration not stated) the inhibition was 32.3% (active). `O=C(Nc1ccccc1)c1nnsc1S(=O)(=O)c1ccc(Cl)cc1` was tested, and the inhibition was 116% (active). For `Nc1nonc1-c1nc2ccccc2n1Cc1ccc(F)cc1`, the inhibition was 35.7% (active).

What follows are compounds tested against Neuropeptide Y receptor type 2 (Homo sapiens) (UniProt P49146) (assay: human Y2 receptor positive modulation or activation – cell-based, confirmation (AID 1539)). Conditions: cell-based NPY-Y2 potentiator/agonist assay; at 3.6 µM; stronger effect = higher value.
Chain of Neuropeptide Y receptor type 2 (Homo sapiens) (P49146 whole entry, looked up): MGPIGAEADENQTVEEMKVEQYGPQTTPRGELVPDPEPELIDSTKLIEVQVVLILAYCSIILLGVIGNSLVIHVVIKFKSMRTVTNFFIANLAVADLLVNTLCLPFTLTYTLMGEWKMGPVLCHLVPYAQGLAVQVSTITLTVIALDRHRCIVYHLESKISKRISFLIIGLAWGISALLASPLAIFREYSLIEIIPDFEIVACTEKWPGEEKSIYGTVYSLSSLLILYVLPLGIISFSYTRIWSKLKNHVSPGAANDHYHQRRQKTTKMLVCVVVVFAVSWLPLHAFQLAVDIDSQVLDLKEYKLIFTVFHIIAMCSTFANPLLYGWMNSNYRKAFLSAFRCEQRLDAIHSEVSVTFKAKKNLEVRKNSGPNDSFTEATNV
`O=C1NC(c2ccc(-c3ccccc3[N+](=O)[O-])o2)C(C(=O)c2ccc(Cl)cc2)C(O)(C(F)(F)F)N1` (configuration not stated) was tested, and the activation was 28.1%. In the case of `CN(Cc1ccccc1)C(=O)CCNC(=O)Cn1cnc2ccccc2c1=O`, the activation is reported as 11.1%. `CC(=O)c1ccc2c(c1)OCCOCCOc1ccc(C(C)=O)cc1OCCOCCO2` gave an activation of 19.6%. `N/C(=N\S(=O)(=O)c1cc(C(F)(F)F)cc(C(F)(F)F)c1)c1cccs1` gave an activation of 20.3%. With `O=C(NCc1ccccc1)c1ccc(S(=O)(=O)Nc2cccc(C(F)(F)F)c2)cc1` the activation was 10.8%. In the case of `CN(C)c1ccc(CNC2C3CC4CC(C3)CC2C4)cc1` (configuration not stated), the activation is reported as 7.01%. In the case of `COc1cc(NC(=O)c2ccccc2NS(=O)(=O)c2ccc(Cl)s2)cc(OC)c1`, the activation is reported as 0.49%. With `CC(Nc1ccccc1)c1cccnc1` (configuration not stated) the activation was 2.4%. `COc1ccc2nc(NC(=O)NC3CCCCC3)sc2c1` was tested, and the activation was 40.8% (active). In the case of `Cc1ccc(CCNC(=O)C2CCN(S(=O)(=O)N3CCCC3)CC2)cc1`, the activation is reported as -1.21%. Compound `O=C(Nc1sc2c(c1-c1nc3ccccc3[nH]1)CCCC2)C1CC1` has an activation of 19.1%.

The compounds below were run against Sphingosine 1-phosphate receptor 1 (Homo sapiens) (UniProt P21453) (assay: blockade of human S1P1 receptor – cell-based, counter-screen for S1P4 antagonist project (AID 1564; in the data active = inhibition above about 40%;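 also: receptor stimulated with S1P near its EC80; 0% = agonist stimulated wells and 100% = vehicle only wells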)). Conditions: cell-based S1P1 antagonist counterscreen, at 4.98 µM, stronger effect = higher value.
Chain of Sphingosine 1-phosphate receptor 1 (Homo sapiens) (P21453 whole entry, looked up): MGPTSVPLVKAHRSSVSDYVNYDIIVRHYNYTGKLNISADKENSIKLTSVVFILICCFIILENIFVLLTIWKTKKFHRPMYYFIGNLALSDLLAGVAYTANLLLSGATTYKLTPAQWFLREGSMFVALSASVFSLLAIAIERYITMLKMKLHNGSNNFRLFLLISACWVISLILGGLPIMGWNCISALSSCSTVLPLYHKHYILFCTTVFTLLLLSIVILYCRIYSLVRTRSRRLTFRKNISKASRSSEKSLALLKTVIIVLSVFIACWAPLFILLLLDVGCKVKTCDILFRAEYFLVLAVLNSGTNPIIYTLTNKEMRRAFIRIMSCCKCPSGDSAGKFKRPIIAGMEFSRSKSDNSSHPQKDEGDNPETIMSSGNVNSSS
In the case of `O=C1C=C(c2ccc(Cl)cc2)C(=O)N1Nc1ccccc1`, the inhibition is reported as 63% (active). `C=CS(=O)c1sc(Cl)c(N2CCOCC2)c1[N+](=O)[O-]` (configuration not stated) gave an inhibition of 12.4%. In the case of `CC1CC2=C(CC1/C=N/NC(N)=S)C(C)(C)CCC2` (configuration not stated), the inhibition is reported as 7.02%. With `Cc1cccc(NC(=O)c2ccc([N+](=O)[O-])o2)c1` the inhibition was 20.2%. In the case of `O=C(/C=C/c1ccc(Cl)c([N+](=O)[O-])c1)c1ccc(O)cc1`, the inhibition is reported as 14.6%. `CC1CC(C)CN(S(=O)(=O)c2cccc(C(=O)N3C(=O)c4cccc(N)c4C3=O)c2)C1` (configuration not stated) gave an inhibition of 8.25%. `O=C(Nc1ccccc1)c1nnsc1S(=O)(=O)c1ccc(Cl)cc1` was tested, and the inhibition was 37.5%. `Nc1nonc1-c1nc2ccccc2n1Cc1ccc(F)cc1` showed an inhibition of 33%.
